Data published in PubChem BioAssay (NCATS).
For part of these data: Results with a measured potency or affinity are listed apart. Calls of active or inactive are those of the source. No rule for the calls is given here.

Legend:
[1] = Ebola virus entry assay, green fluorescence channel
[2] = Ebola virus entry assay, blue channel fluorescence
[3] = Ebola virus entry assay, ratio channel
[4] = Ebola virus entry assay, green channel fluorescence
[5] = Ebola virus entry assay, reporter ratio channel; Channel type: primary
[6] = Ebola virus entry assay, blue channel (ratio component)

Measured: efficacy
For efficacy in this document: 0% is about no effect.

CCOc1c(N2CCOCC2)cnn(C)c1=O
inactive: [1] -16.1% | [2] | [3] | [4] | [5] | [6]

O=c1[nH]c(=O)n([C@H]2C[C@H](O)[C@@H](CO)O2)cc1C(F)(F)F
inactive: [1] 18.2% | [2] | [3] | [4] | [5] | [6]

Cc1c(N(C)C)c(=O)n(-c2ccccc2)n1C
inactive: [1] 14.3% | [2] | [3] | [4] | [5] | [6]

CN1CCCN=C1/C=C/c1cccs1
inactive: [1] -15% | [2] | [3] | [4] | [5] | [6]

CCOC(=O)CN1CCCC1=O
inactive: [1] 24% | [2] | [3] | [4] | [5] | [6]

OCC(O)CS (stereo unspecified)
inactive: [1] -11.9% | [2] | [3] | [4] | [5] | [6]
